Laboratory results as given in PubChem BioAssay.
The source made the active and inactive calls.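 The calls were made as follows, unless noted: active = inhibition above 20% together with a positive visual image hit; inconclusive = visual image hit but inhibition not above 20%; inactive = no visual image hit.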

Assays:
[1] = inhibitors of TNFa-induced NFkB p65 translocation, primary screen, imaging, HUVEC, MLSMR starter and 10KST1 sets (AID 438); details: HUVEC TNFa-induced p65 nuclear translocation; cell count: measured here: nuclei count (cytotoxicity indicator), at 2.08 µM; inhibition: at 2 µM, stronger effect = higher value, 0% TNFa-plus-vehicle, 100% no-TNFa wells;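 also: compound added about 3h40 before a 20 min TNFalpha stimulation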;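 as to inhibition: signal is the nuclear over cytoplasmic p65 intensity ratio per well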
[2] = reduction of polyQ htt aggregates in cells – imaging, exon1htt(103Q)mCFP cells, high-content imaging, primary screen (AID 483;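 active = visual image review flags a hit and inhibition of aggregation exceeds 20%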;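 also: compound exposure lasted 3 days before fixation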;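 as to nuclei count: percent of the per-plate median nuclei count of sample wells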); details: exon1htt(103Q)mCFP cell line, aggregate imaging, at 2 µM; inhibition of aggregation: stronger effect = higher value; nuclei count: measured here: cell count, toxicity
[3] = endothelial E-selectin expression blockers – imaging, HUVEC, immunofluorescence, MLSMR starter and 10KST1 sets, primary screen (AID 487;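 active = visually confirmed hit in the image check and inhibition above 20%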;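 as to inhibition: signal is fraction of cell area covered by stained E-selectin grains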;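 as to nuclei count: 100% = median nuclei count of all wells on the same plate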); details: HUVEC TNFalpha-induced E-selectin immunofluorescence imaging, at 2 µM; inhibition: stronger effect = higher value; nuclei count: measured here: cell number, toxicity
[4] = biological target: Voltage-gated potassium channel subunit beta-2 (Rattus norvegicus) (UniProt P62483); test: inhibitors of rat Kvbeta2 reductase activity – biochemical, NADPH fluorescence, primary screen (AID 622;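 active = fluorescence slope higher than the sample average by over 3 SD, cut at about -0.22 in these data, passing the limit was not always enough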;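 also: slope of raw intensity against log time taken from 70 to 1610 s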); details: recombinant KvBeta, 4-cyanobenzaldehyde reduction, at 10 µM, stronger effect = higher value
[5] = biological target: Voltage-gated potassium channel subunit beta-2 (Rattus norvegicus) (UniProt P62483); test: enhancers of rat Kvbeta2 NADPH turnover – biochemical, NADPH fluorescence, primary screen (AID 623;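 active = NADPH fluorescence slope more negative than the mean of all samples by about 3 SD, 99.7% confidence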;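 also: fluorescence intensity change per second fitted from 20 to 320 s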); details: Recombinant KvBeta, NADPH fluorescence decrease slope, 10 min; at 10 µM; stronger effect = lower value
[6] = biological target: Alpha-2C adrenergic receptor (Homo sapiens) (UniProt P18825); test: compounds altering alpha2C-coupled GIRK flux – cell-based, HEK293 alpha2C/GIRK1/2, thallium flux, primary screen (AID 624;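 active = fluorescence slope after compound addition differing from the mean of all screened samples at 99.7% confidence, in either direction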;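 also: slope of fluorescence ratio to pre-addition baseline per second over 15 to 24 s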); details: thallium flux BTC fluorescence, at 10 µM, actives lie on both sides
[7] = blockers of RIG-like receptor reporter activation – cell-based, Sendai virus stimulus, luciferase, 10K MLSCN set, TLR/RLR signaling modifier project, primary screen (AID 602276;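 active = inhibition at or above 50% at 10 µM; inactive = inhibition below 50%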;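 also: firefly luciferase from ISG56 promoter only with Renilla not read in this screen; 0% = Sendai virus plus DMSO and 100% = medium plus DMSO without virus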); details: HEK293 RL24 IRF3 luciferase reporter, at 10 µM, stronger effect = higher value
[8] = TLR3 IRF3 reporter activation blockers – cell-based, poly I:C stimulus, luciferase, 10K MLSCN set, primary screen (AID 602277;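 active = inhibition of the reporter signal at or above 50%; inactive = inhibition below 50%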); details: HEK293-TLR3 RL24 IRF3 luciferase reporter, at 10 µM, stronger effect = higher value

Sequence of Alpha-2C adrenergic receptor (Homo sapiens) (P18825 whole entry, looked up): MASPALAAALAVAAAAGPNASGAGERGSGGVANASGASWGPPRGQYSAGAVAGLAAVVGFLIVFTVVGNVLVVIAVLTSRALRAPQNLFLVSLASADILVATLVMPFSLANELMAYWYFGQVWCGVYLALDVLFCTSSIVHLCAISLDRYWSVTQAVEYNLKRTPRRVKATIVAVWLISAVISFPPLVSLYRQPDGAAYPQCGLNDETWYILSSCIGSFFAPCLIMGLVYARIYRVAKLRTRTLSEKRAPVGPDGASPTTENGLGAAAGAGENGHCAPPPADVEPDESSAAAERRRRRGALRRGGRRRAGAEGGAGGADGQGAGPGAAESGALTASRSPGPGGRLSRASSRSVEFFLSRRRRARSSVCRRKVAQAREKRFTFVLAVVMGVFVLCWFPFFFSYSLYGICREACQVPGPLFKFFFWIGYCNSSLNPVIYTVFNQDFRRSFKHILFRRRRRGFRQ
Sequence of Voltage-gated potassium channel subunit beta-2 (Rattus norvegicus) (P62483 whole entry, looked up): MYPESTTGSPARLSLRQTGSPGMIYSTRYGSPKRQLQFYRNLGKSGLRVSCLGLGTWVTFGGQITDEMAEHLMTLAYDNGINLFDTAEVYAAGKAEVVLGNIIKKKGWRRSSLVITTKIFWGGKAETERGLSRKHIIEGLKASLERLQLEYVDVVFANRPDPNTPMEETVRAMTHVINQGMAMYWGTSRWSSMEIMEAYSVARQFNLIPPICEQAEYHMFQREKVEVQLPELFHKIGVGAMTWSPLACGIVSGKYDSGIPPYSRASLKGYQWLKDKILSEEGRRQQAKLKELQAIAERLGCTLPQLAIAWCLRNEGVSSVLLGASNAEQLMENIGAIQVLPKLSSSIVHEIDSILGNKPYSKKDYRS

COc1ccc(NC(=O)CSc2nnc(Cc3cccn3C)n2-c2ccc(F)cc2)cc1
cell count [1]: 576 | inhibition [1]: 1.1% (inactive) | inhibition of aggregation [2]: -14.5% (inactive) | nuclei count [2]: 23.2% | inhibition [3]: -72.7% (inactive) | nuclei count [3]: 112% | fluorescence slope [4]: -0.577 (inactive) | NADPH fluorescence slope [5]: 1.2e-05 (inactive) | slope [6]: 0.00735 (inactive) | inhibition [7]: 15% (inactive) | inhibition [8]: 18.7% (inactive)

CCN1C(=O)CC(N2CCC(Nc3ccc(F)cc3)CC2)C1=O (configuration not stated)
cell count [1]: 559 | inhibition [1]: -9.7% (inactive) | inhibition of aggregation [2]: 6.4% (inactive) | nuclei count [2]: 57.1% | inhibition [3]: -72% (inactive) | nuclei count [3]: 94.1% | fluorescence slope [4]: -0.541 (inactive) | NADPH fluorescence slope [5]: 6.8e-06 (inactive) | slope [6]: 0.00599 (inactive) | inhibition [7]: -4.21% (inactive) | inhibition [8]: -6.01% (inactive)

COc1ccc(CCNC(=O)C2CC(=O)N(c3ccccc3)C2)cc1OC (configuration not stated)
cell count [1]: 336 | inhibition [1]: -2.5% (inactive) | inhibition of aggregation [2]: -5.4% (inactive) | nuclei count [2]: 102% | inhibition [3]: 22.4% (inactive) | nuclei count [3]: 109% | fluorescence slope [4]: -0.452 (inactive) | NADPH fluorescence slope [5]: 8.4e-07 (inactive) | slope [6]: 0.00653 (inactive) | inhibition [7]: 16.9% (inactive) | inhibition [8]: 25.7% (inactive)

CN(Cc1ccccc1)C(=O)CNC(=O)Cn1cnc2ccccc2c1=O
cell count [1]: 773 | inhibition [1]: 1.1% (inactive) | inhibition of aggregation [2]: -13.9% (inactive) | nuclei count [2]: 95.7% | inhibition [3]: -18.9% (inactive) | nuclei count [3]: 111% | fluorescence slope [4]: -0.602 (inactive) | NADPH fluorescence slope [5]: -2.5e-06 (inactive) | slope [6]: 0.00729 (inactive) | inhibition [7]: 4.6% (inactive) | inhibition [8]: 10.1% (inactive)

Cc1csc(NC(=O)CCn2c(=O)oc3ccccc32)n1
cell count [1]: 502 | inhibition [1]: -20.3% (inactive) | inhibition of aggregation [2]: -30.3% (inactive) | nuclei count [2]: 79.1% | inhibition [3]: -6.4% (inactive) | nuclei count [3]: 90.9% | fluorescence slope [4]: -0.323 (inactive) | NADPH fluorescence slope [5]: -4.9e-05 (inactive) | slope [6]: 0.00431 (inactive) | inhibition [7]: 4.3% (inactive) | inhibition [8]: -1.46% (inactive)

COc1cccc(CNC(=O)C2CCN(C(=O)N(C)C)CC2)c1
cell count [1]: 569 | inhibition [1]: 8.3% (inactive) | inhibition of aggregation [2]: -46.5% (inactive) | nuclei count [2]: 52.8% | inhibition [3]: -15.7% (inactive) | nuclei count [3]: 109% | fluorescence slope [4]: -0.345 (inactive) | NADPH fluorescence slope [5]: -6.9e-05 (inactive) | slope [6]: 0.00563 (inactive) | inhibition [7]: 11.6% (inactive) | inhibition [8]: 32.8% (inactive)

O=C1CN(C(=O)COC(=O)c2ccccc2NC(=O)c2ccco2)c2ccccc2N1
cell count [1]: 271 | inhibition [1]: -3.3% (inactive) | inhibition of aggregation [2]: 7.3% (inactive) | nuclei count [2]: 108% | inhibition [3]: -31% (inactive) | nuclei count [3]: 123% | fluorescence slope [4]: -0.507 (inactive) | NADPH fluorescence slope [5]: -8.2e-05 (inactive) | slope [6]: 0.00572 (inactive) | inhibition [7]: 8.42% (inactive) | inhibition [8]: -17.5% (inactive)
